Assay outcomes from PubChem BioAssay.
An excerpt weighted towards active compounds, which were near 15% of everything screened.
RORgamma inh: qHTS for inhibitors of ROR gamma transcriptional activity; Potency, µM (highest dose often 53.6 µM), for the others: at the top dose activity change, negative = inhibition, actives largely listed as inhibitors; actives 5.4% (n = 310,000); Drosophila S2 Gal4-RORgamma UAS-luciferase reporter, 20 h; AID 2551, 2010; further: nearly all actives have a fitted effect of over 60% in size
Target sequence (P51450 whole entry, looked up, the tested form may be a part): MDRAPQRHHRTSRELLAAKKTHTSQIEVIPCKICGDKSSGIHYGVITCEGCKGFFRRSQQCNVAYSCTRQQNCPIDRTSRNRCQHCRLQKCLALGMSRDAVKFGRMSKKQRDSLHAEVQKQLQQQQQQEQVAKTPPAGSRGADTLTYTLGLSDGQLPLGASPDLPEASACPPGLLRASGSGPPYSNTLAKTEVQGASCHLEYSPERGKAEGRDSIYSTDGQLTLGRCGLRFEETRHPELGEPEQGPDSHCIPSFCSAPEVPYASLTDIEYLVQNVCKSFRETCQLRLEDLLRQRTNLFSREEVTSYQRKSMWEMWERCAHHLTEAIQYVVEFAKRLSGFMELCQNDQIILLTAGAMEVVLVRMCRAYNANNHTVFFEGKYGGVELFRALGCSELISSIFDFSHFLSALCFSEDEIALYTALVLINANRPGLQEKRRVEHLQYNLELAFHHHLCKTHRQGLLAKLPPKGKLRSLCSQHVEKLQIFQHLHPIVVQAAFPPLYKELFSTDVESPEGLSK
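Luciferase reporter read in Schneider cells carrying Gal4-RORγ (mouse) and UAS-Photinus luciferase; cells given compound 1 h before 700 uM copper sulfate induction, then incubated 20 h at ambient temperature.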
TDP1 cell noCPT: qHTS for Inhibitors of human tyrosyl-DNA phosphodiesterase 1 (TDP1): qHTS in cells in absence of CPT | actives 15% (n = 420,000) | Potency, µM (series often up to 46.2 µM), for inactives: at the highest dose activity change, negative = growth inhibition, actives largely listed as inhibitors | DT40 Tdp1-/- hTDP1 cells, no CPT, ATP luminescence, 48 h; further: nearly all actives have a fitted effect of over 55% in size
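Luminescent ATP content (CellTiter-Glo) served as the growth readout. Knockout chicken DT40 cells expressing human TDP1 were exposed to compounds without camptothecin for a minimum 48 hr at 37 °C.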
12-LOX inh: Primary qHTS assay for inhibitors of human arachidonate 12S-lipoxygenase (ALOX12): Round 2; AID 1671190, 2021; actives 1.1% (n = 580,000); Potency, µM (titrated, usually from 108 µM), for the others: top-dose activity change, negative = inhibition, actives largely listed as inhibitors; Polyunsaturated fatty acid lipoxygenase ALOX12 (Homo sapiens), P18054; purified 12hLO, xylenol orange hydroperoxide absorbance
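Hydroperoxide product was detected by ferrous iron/xylenol orange as the 573 to 405 nm absorbance ratio. Arachidonic acid at 40 uM (final) was turned over for 30 min at room temperature by 150 nM human 12hLO, pH 7.0 Hepes buffer, after 15 min compound preincubation.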
Gal4-VP16 FLuc: VP16 counterscreen qHTS for inhibitors of ROR gamma transcriptional activity. Drosophila S2 Gal4-VP16 UAS-luciferase, luminescence, 20 h. Potency, µM (titrated, usually from 53.6 µM), without a hit: top-dose activity, negative = inhibition, hits mostly inhibitors. actives 3.5% (n = 310,000). AID 2546, 2010;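 further: Gal4-VP16 expression switched on by copper sulfate through the metallothionein promoter; nearly all actives have a fitted effect of over 50% in size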
ELG1 DNA repair: qHTS screen for small molecules that inhibit ELG1-dependent DNA repair in human embryonic kidney (HEK293T) cells expressing luciferase-tagged ELG1; HEK293T ELG1-luciferase reporter, luminescence, 16 h; DNA damage induced by 5-fluorouridine; Potency, µM (doses to about 46.1 µM), inactives show at the highest dose activity change, negative = inhibition, most hits filed as inhibitors; actives 2.3% (n = 330,000); further: nearly all actives have a fitted effect of over 55% in size
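DMSO vehicle served as the neutral condition. Each well held 2,000 cells given 5-fluorouridine plus compound; after 16 hr at 37 °C/5% CO2, ONE-Glo was added and luciferase measured 30 min later.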
TDP1 cell CPT: qHTS for Inhibitors of human tyrosyl-DNA phosphodiesterase 1 (TDP1): qHTS in cells in presence of CPT; AID 686979, 2013; chicken DT40 Tdp1-/-;hTDP1 cells + 20 nM CPT, ATP luminescence, 48 h; Potency, µM (doses to about 46.2 µM), for inactives: at the highest dose activity change, negative = growth inhibition, actives largely listed as inhibitors; actives 12% (n = 420,000); further: nearly all actives have a fitted effect of over 55% in size
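Cell growth measured by CellTiter-Glo luminescence after a minimum 48 h, 37 C compound exposure with 20 nM CPT in Tdp1-knockout DT40 cells stably expressing hTDP1, seeded 400/well; qHTS titration format.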
An asterisk follows results filed as active; ? = inconclusive; . = not tested or not shown; [ ] = remark or other dose. The call rests on the fitted dose curve; in most records, active means well fitted curve in the direction sought with a large enough effect; inconclusive means small, poorly fitted or top-dose-only effect, or another doubt; inactive means no such curve, though single readings can be large; an effect the other way counts as inactive or inconclusive. On the % scale 0 is the no-effect control and ±100 the full control effect; potency means the concentration at half of the fitted maximal effect.

SMILES	RORgamma inh	TDP1 cell noCPT	12-LOX inh	Gal4-VP16 FLuc	ELG1 DNA repair	TDP1 cell CPT
COc1ccc(C(=O)NC(=S)NC(C)C)cc1Br	1.8µM*	?	4µM*	11µM*	19%	?
Cc1ccc(NCc2ccc(O)c3ncccc23)cc1	1µM*	?	4µM*	1.8µM*	-11%	?
CCn1c(/C=C2/C(=O)N(C)c3ccccc32)nc2ccccc2c1=O	26%	16µM*	-19%	-11%	-3%	?
CCc1ccc(NC(=O)C2=CC(c3ccc(OC)c(OC)c3)=NS(=O)(=O)N2C)cc1	?	18µM*	20%	-25%	13µM*	12µM*
Cc1sc(NC(=O)c2ccco2)c(C(c2ccc(F)cc2)N2CCN(C)CC2)c1C (stereo not drawn)	40%	?	.	5%	-1%	?
Fc1ccc(C(c2ccc(F)cc2)N2CCN(C/C=C\c3ccccc3)CC2)cc1	-11%	21µM*	?	-15%	.	24µM*
COc1ccc(C2C(C(=O)N3CCN(c4ccccc4)CC3)c3ccccc3C(=O)N2C)cc1 (stereo not drawn)	-7%	?	-18%	-1%	21µM*	-14%
Cc1nonc1C(=O)N/N=C/c1ccc(O)cc1O	-31%	3.7µM*	2%	-3%	8%	3.3µM*
CNC(=O)NCc1ccc(OC)cc1	.	.	1%	.	.	.
CC(C)c1cc(C(=O)NNC(=S)NCc2ccco2)c(O)c(C(C)C)c1	13µM*	?	35µM*	?	18µM*	?
COCC1CN(C2CCC2)CC12CCN(C(=O)Cc1cccc(F)c1)CC2 (stereo not drawn)	.	.	47%	.	.	.
Cc1ccc(-c2noc(Cn3nc(C)c(S(=O)(=O)N4CCc5ccccc54)c3C)n2)cc1	.	.	-2%	.	.	.
CC(C)C(=O)N(Cc1ccccn1)C1CC1	.	.	3%	.	.	.
Cc1cc(C(=O)CN2C(=O)NC3(CCCc4ccccc43)C2=O)c(C)n1Cc1cccs1 (stereo not drawn)	8%	?	-1%	1%	-22%	16µM*
O=C(CSc1ccc2c(c1)OCCO2)NC(=O)NC1CCCC1	?	-27%	-7%	?	0.73µM*	-15%
CC1CC(C)CN(C(=O)c2ccc3c(c2)N(Cc2ccccc2)C(=O)CS3=O)C1 (stereo not drawn)	.	.	-31%	.	.	.
Cc1ccsc1/C=N/NC(=O)c1ccc2ccccc2c1	3.2µM*	18µM*	0%	5.6µM*	?	15µM*
Cc1ccc2c(c1)CCCN2CC(=O)Nc1cc(S(=O)(=O)N2CCCC2)ccc1Cl	.	15µM*	?	.	2%	21µM*
Cc1cc(NCCCn2ccnc2)n2nc(C)c(-c3ccccc3)c2n1	19%	-22%	2%	14%	?	?
COc1cc(OC)c(C(=O)N2CCC(C(=O)c3ccc4c(c3)OCCO4)CC2)cc1OC	.	.	15%	.	.	.
CCCCOC(=O)Cn1c(=O)n(CC(=O)OCCCC)c2ccccc21	-6%	-20%	0%	-9%	-9%	-12%
CCOC(=O)C1C(=O)CC(C)(O)C(C(=O)OCC)C1c1ccco1 (stereo not drawn)	0%	21µM*	-10%	-4%	7%	18µM*
CCCn1cnc2c(Sc3c([N+](=O)[O-])ncn3C)nc(N)nc21	.	?	7%	.	.	-26%
COc1ccccc1CCC(=O)Nc1nc2ccccc2[nH]1	?	4.1µM*	98%[57.4 µM]	?	?	5.8µM*
Cc1cc(OCCCC(=O)NCCc2nnc3ccccn23)ccc1Cl	.	16µM*	-4%	.	1%	?
SMILES	RORgamma inh	TDP1 cell noCPT	12-LOX inh	Gal4-VP16 FLuc	ELG1 DNA repair	TDP1 cell CPT
CCOC(=O)Cc1cc(=O)n2[nH]cc(-c3cccc(Br)c3)c2n1	13µM*	23µM*	-2%	?	?	?
COc1cc(/C=N/Nc2ccc(C(F)(F)F)cn2)cc(OC)c1O	?	18µM*	?	?	-5%	?
CCOC(=O)C1(Cc2ccccc2C)CCCN(S(=O)(=O)CC)C1 (stereo not drawn)	2%	23µM*	0%	-12%	-15%	?
N#C/C(=C\c1cc(Cl)cc(Cl)c1)c1cccnc1	.	-14%[92.5 µM]	0%[176 µM]	.	.	2%[92.5 µM]
COc1cccc2sc(=NC(=O)c3ccc(S(=O)(=O)N4CCCCC4)cc3)n(C)c12	.	-9%	-16%	.	.	-28%
Cn1c(NC(=O)c2ccco2)c(-c2cccc(C(F)(F)F)c2)c(=O)c2ccccc21	.	.	-3%	.	.	.
O/N=C/c1cn(-c2ccccc2)nc1-c1cccnc1	12%	4%	-15%	1%	15%	5%
Oc1ccccc1C=Nc1cccc2ccccc12	-13%	-2%	140%	-2%	-23%	-2%
CN(CCC(=O)c1ccccc1)CCC(=O)c1ccccc1	9%	2.9µM*	-19%	2%	5%	4.6µM*
O=C1CC2CCN(C(=O)c3ccccc3)CC2CCN1 (stereo not drawn)	.	.	50µM*	.	.	.
CO/N=C(\Cn1ncc(N2CCCC2)c(Cl)c1=O)c1ccc(Cl)cc1	27%	23µM*	-8%	2%	-17%	29µM*
CN(C)CCNC(=O)C(=O)Nc1ccc2c(c1)N(S(=O)(=O)c1cccs1)CCC2	.	7.3µM*	?	.	?	16µM*
COc1ccc(-n2c(=S)[nH]c3cc(C(=O)NCc4ccco4)ccc3c2=O)cc1OC	-19%	-25%	3%	2%	-13%	-20%
Cn1c(SCC(=O)NCc2ccccc2)nc2ccccc21	5%	-12%	-23%	-1%	0%	-28%
CC(C)Oc1ccc(CN2CCC2(C)C(=O)Nc2ccc3c(c2)OCO3)cc1 (stereo not drawn)	.	?	11%	.	.	16µM*
CCSc1nc(-c2ccccc2)c(C#N)c(=O)[nH]1	?	2%	-11%	2%	22%	4%
CN(C)c1ccc(/C=C2\CCc3cc(N)ccc32)cc1	.	-28%	.	.	.	5%
O=C(c1ccccc1)c1ccc(OCc2ccc(-c3ccccc3)cc2)cc1	.	.	-30%	.	.	.
